Results from publication PMC7862700, “An all-to-all approach to the identification of sequence-specific readers for epigenetic DNA modifications on cytosine”.

How the values were obtained:
Assay in all cases: DAPPL (digital affinity profiling via proximity ligation, sequencing); 10 mM Tris-HCl pH 7.5, 50 mM NaCl, 1 mM DTT, 4% glycerol, room temperature, 30 min; GST-TFs on glutathione beads, 16-mer random dsDNA library, 0.1% formaldehyde crosslink after washing; high values mean tight binding
Conditions in all cases: protein: recombinant; tags: N-terminal GST; dsDNA, one strand shown
FEV = target: T1, FEV (Homo sapiens, UniProt Q99581 1-238)
T1 sequence: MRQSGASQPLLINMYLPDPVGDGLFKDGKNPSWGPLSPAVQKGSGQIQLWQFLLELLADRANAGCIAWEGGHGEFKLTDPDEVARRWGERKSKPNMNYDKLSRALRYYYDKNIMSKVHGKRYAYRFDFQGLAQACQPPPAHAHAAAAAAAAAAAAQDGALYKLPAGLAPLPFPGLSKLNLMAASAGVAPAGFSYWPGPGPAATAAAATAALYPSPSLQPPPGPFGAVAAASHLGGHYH
Method in brief: (§1)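 Yeast served to express human transcription factors as GST fusions, which were then captured on glutathione beads and labelled with DNA barcodes. Pooled with a tag-only sample, they were incubated with 200 nmole of a 16-mer random double-stranded DNA library for 30 min at room temperature in Tris/NaCl/DTT/glycerol buffer, washed, crosslinked with 0.1% formaldehyde, ligated by proximity, amplified by PCR and sequenced. Dividing each hexamer's read frequency for a factor by its frequency for the tag-only sample gives the binding signal.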

ETV5 = ETV5 (Homo sapiens, UniProt P41161 1-510)
Method in brief: as §1

SPIC = target: T2, SPIC (Homo sapiens, UniProt Q8N5J4 1-248)
T2 sequence: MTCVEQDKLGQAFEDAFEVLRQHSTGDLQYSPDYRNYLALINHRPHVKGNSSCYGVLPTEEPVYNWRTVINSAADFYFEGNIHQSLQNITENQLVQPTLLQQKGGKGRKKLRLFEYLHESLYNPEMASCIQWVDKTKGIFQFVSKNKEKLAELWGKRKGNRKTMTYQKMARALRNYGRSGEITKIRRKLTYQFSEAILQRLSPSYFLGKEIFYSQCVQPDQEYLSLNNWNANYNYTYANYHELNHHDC
Method in brief: as §1

ELF4 = ELF4 (Homo sapiens, UniProt Q99607 1-663)
Method in brief: as §1

ELK4 = target: T3, ELK4 (Homo sapiens, UniProt P28324-2 1-405)
T3 sequence: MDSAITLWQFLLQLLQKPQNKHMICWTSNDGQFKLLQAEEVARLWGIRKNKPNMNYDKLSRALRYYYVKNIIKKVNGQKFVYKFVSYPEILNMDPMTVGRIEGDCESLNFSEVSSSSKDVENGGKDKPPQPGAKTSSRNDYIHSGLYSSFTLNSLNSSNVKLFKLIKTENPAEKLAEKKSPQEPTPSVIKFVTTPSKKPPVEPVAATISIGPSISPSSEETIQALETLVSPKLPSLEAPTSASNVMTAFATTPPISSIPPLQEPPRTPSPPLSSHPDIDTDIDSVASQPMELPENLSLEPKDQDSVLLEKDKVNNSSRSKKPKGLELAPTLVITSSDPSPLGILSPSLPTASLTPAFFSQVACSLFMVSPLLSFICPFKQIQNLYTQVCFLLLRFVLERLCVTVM
Method in brief: as §1

ELF3 = target: T4, ELF3 (Homo sapiens, UniProt P78545 1-371)
T4 sequence: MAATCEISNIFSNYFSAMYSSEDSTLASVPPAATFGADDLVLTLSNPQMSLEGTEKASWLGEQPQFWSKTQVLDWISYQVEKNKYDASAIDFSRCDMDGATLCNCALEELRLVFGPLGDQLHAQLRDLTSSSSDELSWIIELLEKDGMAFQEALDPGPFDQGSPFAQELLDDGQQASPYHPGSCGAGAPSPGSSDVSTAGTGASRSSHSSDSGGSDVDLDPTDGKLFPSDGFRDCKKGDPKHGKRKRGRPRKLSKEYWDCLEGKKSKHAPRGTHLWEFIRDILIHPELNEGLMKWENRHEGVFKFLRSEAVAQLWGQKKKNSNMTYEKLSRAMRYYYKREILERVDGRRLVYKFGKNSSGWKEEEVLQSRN
Method in brief: as §1

ETV1 = ETV1 (Homo sapiens, UniProt P50549 1-477)
Method in brief: as §1

ERF = target: T5, ERF (Homo sapiens, UniProt P50548 1-548)
T5 sequence: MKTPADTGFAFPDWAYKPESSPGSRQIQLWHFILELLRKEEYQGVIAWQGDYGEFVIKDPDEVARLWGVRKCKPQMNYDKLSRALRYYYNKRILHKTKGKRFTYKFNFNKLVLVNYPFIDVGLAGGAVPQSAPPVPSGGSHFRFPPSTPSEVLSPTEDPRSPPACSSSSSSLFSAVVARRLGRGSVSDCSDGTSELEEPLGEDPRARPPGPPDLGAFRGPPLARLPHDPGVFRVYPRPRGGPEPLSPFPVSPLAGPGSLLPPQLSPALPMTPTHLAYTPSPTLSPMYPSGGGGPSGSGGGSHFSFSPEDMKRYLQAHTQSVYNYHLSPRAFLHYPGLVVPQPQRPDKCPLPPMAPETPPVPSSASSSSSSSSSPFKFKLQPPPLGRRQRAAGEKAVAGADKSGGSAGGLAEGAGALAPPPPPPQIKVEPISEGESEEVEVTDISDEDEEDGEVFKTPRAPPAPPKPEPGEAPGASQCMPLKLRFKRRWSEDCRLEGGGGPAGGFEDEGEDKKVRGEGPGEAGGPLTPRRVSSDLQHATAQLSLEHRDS
Method in brief: as §1

ETV3L = target: T6, ETV3L (Homo sapiens, UniProt Q6ZN32 1-361)
T6 sequence: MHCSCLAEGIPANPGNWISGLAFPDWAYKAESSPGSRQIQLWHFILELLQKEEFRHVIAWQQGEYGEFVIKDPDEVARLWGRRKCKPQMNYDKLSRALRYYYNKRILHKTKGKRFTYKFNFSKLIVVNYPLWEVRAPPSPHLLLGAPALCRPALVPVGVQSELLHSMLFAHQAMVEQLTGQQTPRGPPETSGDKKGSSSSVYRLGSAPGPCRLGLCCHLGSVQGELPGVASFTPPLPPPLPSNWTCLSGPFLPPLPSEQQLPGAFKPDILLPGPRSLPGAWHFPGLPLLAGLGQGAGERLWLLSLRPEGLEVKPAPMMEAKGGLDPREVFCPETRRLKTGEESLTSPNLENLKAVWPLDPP
Method in brief: as §1

ETS2 = target: T7, ETS2 (Homo sapiens, UniProt P15036 1-469)
T7 sequence: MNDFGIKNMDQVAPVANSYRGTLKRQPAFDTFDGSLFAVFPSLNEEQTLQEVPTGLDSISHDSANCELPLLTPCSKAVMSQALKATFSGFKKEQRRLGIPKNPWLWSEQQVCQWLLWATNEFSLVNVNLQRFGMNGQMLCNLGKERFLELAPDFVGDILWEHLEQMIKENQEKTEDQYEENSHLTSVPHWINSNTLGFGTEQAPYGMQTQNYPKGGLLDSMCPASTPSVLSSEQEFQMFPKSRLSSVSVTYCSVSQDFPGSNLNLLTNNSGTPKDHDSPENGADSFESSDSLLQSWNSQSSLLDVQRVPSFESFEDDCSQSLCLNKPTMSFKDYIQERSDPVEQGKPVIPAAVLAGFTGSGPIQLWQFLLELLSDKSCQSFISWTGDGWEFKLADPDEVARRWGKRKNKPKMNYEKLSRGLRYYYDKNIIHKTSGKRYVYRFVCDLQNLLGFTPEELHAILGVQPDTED
Method in brief: as §1

SPDEF = target: T8, SPDEF (Homo sapiens, UniProt O95238 1-335)
T8 sequence: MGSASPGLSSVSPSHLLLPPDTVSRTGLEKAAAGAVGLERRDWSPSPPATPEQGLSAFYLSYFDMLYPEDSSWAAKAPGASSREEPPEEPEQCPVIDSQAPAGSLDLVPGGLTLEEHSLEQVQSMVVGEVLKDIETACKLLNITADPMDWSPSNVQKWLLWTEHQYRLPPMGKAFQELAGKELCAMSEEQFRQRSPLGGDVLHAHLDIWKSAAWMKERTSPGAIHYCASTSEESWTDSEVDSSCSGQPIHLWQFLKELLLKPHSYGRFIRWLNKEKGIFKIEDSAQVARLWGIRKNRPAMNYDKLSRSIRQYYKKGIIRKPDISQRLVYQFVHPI
Method in brief: as §1

ETV7 = target: T9, ETV7 (Homo sapiens, UniProt Q9Y603 1-341)
T9 sequence: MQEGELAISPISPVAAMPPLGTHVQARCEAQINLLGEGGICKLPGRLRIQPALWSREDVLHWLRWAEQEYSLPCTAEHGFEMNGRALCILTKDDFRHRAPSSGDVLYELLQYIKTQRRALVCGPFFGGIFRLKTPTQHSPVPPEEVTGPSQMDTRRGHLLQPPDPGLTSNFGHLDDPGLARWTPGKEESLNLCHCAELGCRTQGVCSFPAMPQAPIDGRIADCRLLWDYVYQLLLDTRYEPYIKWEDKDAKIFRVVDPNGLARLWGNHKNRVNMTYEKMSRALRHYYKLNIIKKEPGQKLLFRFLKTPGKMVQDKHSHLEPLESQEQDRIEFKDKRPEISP
Method in brief: as §1

ELF5 = target: T10, ELF5 (Homo sapiens, UniProt Q9UKW6-2 1-255)
T10 sequence: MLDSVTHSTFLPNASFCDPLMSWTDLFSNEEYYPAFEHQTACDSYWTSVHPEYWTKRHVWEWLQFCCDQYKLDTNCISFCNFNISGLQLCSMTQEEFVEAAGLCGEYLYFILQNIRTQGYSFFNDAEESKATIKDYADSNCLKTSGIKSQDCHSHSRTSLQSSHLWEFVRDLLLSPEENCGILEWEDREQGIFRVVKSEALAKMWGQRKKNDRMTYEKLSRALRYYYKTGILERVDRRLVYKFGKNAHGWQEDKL
Method in brief: as §1

ETV3 = target: T11, ETV3 (Homo sapiens, UniProt P41162-2 1-143)
T11 sequence: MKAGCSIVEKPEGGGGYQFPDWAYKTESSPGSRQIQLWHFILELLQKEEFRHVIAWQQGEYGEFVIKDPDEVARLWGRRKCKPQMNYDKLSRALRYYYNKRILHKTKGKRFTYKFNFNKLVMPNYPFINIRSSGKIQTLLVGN
Method in brief: as §1

ETV6 = ETV6 (Homo sapiens, UniProt P41212 1-452)
Method in brief: as §1

CRX = CRX (Homo sapiens, UniProt O43186 1-299)
Method in brief: as §1

Chain of ETV6 (P41212 whole entry): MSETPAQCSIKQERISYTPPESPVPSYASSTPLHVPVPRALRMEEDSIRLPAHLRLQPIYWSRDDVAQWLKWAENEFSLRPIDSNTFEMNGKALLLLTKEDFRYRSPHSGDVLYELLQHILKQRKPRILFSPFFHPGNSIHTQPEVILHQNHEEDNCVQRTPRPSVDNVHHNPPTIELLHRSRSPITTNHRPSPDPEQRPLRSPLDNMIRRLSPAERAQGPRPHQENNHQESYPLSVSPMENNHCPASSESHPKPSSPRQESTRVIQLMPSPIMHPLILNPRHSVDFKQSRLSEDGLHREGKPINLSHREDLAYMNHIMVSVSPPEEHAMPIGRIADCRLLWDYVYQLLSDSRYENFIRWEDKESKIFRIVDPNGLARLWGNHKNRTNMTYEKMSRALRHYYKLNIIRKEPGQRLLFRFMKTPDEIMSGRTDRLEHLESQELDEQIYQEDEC
Chain of ETV5 (P41161 whole entry): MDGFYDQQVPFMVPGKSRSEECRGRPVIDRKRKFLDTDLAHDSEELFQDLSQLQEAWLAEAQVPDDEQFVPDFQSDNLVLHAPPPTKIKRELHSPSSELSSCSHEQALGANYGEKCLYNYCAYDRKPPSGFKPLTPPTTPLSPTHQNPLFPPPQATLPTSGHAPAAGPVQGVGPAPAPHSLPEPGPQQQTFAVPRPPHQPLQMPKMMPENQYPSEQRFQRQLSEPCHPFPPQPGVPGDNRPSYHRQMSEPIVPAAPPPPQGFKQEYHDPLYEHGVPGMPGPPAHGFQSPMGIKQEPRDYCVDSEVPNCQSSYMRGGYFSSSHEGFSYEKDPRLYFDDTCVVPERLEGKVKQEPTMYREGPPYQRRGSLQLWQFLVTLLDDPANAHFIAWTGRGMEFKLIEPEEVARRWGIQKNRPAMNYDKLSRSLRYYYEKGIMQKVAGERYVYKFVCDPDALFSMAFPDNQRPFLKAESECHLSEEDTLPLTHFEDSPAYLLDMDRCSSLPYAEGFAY
Chain of ETV1 (P50549 whole entry): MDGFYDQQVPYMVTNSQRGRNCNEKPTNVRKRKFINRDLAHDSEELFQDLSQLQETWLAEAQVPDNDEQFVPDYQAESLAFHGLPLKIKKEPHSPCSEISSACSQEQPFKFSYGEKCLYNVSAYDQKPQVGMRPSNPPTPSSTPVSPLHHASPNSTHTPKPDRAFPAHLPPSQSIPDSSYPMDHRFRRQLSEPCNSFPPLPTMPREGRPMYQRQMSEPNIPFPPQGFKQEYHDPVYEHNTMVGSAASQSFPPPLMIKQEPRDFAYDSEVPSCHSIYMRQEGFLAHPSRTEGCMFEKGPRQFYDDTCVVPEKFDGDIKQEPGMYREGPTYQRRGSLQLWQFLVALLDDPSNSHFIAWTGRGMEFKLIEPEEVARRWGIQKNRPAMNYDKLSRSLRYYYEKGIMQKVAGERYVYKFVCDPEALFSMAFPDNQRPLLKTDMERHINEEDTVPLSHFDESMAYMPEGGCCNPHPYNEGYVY
Chain of ELF4 (Q99607 whole entry): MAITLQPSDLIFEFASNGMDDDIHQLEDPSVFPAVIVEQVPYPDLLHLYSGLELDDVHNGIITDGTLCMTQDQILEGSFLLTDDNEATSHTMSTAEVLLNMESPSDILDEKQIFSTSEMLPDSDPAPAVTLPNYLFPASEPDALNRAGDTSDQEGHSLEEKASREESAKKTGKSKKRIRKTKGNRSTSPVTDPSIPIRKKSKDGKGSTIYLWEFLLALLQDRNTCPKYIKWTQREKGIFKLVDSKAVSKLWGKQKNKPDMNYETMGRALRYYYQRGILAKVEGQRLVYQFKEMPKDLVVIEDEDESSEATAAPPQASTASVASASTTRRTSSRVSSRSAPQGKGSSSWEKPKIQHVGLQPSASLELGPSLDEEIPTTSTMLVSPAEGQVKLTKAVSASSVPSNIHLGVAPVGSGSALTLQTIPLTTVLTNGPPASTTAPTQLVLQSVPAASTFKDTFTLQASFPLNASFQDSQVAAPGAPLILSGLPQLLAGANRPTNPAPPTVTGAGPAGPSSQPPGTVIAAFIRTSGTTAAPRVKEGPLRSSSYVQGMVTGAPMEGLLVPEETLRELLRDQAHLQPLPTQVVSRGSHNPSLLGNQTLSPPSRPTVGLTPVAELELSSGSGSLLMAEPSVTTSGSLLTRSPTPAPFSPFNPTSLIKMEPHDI
Chain of CRX (O43186 whole entry): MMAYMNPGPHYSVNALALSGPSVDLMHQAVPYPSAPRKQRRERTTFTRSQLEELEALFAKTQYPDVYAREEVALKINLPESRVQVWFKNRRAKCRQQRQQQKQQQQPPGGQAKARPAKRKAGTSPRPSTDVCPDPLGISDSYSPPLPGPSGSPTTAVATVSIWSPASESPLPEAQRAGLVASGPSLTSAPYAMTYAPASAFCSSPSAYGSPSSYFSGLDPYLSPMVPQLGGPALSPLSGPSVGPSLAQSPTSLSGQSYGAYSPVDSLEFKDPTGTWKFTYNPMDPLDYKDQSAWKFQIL

| Sequence | binding signal (FEV) | binding signal (ETV5) | binding signal (SPIC) | binding signal (ELF4) | binding signal (ELK4) | binding signal (ELF3) | binding signal (ETV1) | binding signal (ERF) | binding signal (ETV3L) | binding signal (ETS2) | binding signal (SPDEF) | binding signal (ETV7) | binding signal (ELF5) | binding signal (ETV3) | binding signal (ETV6) | binding signal (CRX) |
| --- | --- | --- | --- | --- | --- | --- | --- | --- | --- | --- | --- | --- | --- | --- | --- | --- |
| CGCTGC | 1.14 fold enrichment (6-mer frequency, TF over GST control) | 1.18 fold enrichment (6-mer frequency, TF over GST control) | 1.21 fold enrichment (6-mer frequency, TF over GST control) | 1.1 fold enrichment (6-mer frequency, TF over GST control) | 1.2 fold enrichment (6-mer frequency, TF over GST control) | 1.03 fold enrichment (6-mer frequency, TF over GST control) | 1.21 fold enrichment (6-mer frequency, TF over GST control) | 1.28 fold enrichment (6-mer frequency, TF over GST control) | 1.17 fold enrichment (6-mer frequency, TF over GST control) | 1.28 fold enrichment (6-mer frequency, TF over GST control) | 1.15 fold enrichment (6-mer frequency, TF over GST control) | 1.03 fold enrichment (6-mer frequency, TF over GST control) | 1.07 fold enrichment (6-mer frequency, TF over GST control) | 1.13 fold enrichment (6-mer frequency, TF over GST control) | 1.18 fold enrichment (6-mer frequency, TF over GST control) | – |
| ATATGA | 1.03 fold enrichment (6-mer frequency, TF over GST control) | 1.11 fold enrichment (6-mer frequency, TF over GST control) | 1.16 fold enrichment (6-mer frequency, TF over GST control) | 1.1 fold enrichment (6-mer frequency, TF over GST control) | 1.19 fold enrichment (6-mer frequency, TF over GST control) | 1.1 fold enrichment (6-mer frequency, TF over GST control) | 1.05 fold enrichment (6-mer frequency, TF over GST control) | 1.13 fold enrichment (6-mer frequency, TF over GST control) | 1.14 fold enrichment (6-mer frequency, TF over GST control) | 1.09 fold enrichment (6-mer frequency, TF over GST control) | 1.05 fold enrichment (6-mer frequency, TF over GST control) | 1.12 fold enrichment (6-mer frequency, TF over GST control) | 1.1 fold enrichment (6-mer frequency, TF over GST control) | 1.08 fold enrichment (6-mer frequency, TF over GST control) | 1.06 fold enrichment (6-mer frequency, TF over GST control) | 1.02 fold enrichment (6-mer frequency, TF over GST control) |
